Structures can show the parent of a compound that is named as a salt.
How the values were obtained:
Assay in all cases: Euclidean distance of Cell Painting phenotypic profile (signed KS, 77 features) to DMSO centroid (dimensionless distance); 5 or 10 uM (library dependent); higher = stronger phenotypic change vs DMSO (phenoactivity)
Conditions in all cases: 48 h
[1] = test system: 786-O
Outline: (§1)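 Phenoactivity is computed as Euclidean distance to the median vehicle profile. The profiles, drawn from 77 Harmony features scored as signed Kolmogorov-Smirnov statistics versus same-plate vehicle wells, were corrected for plate position, correlation-weighted and replicate-averaged at the top dose. Stained cells were imaged confocally at 20X (9 fields/well) after 48 h with library compounds at 10 or 5 uM, 0.1% DMSO final, in five cancer lines and a healthy fibroblast line.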

[2] = test system: A549
Outline: as §1

[3] = test system: DU145
Outline: as §1

[4] = test system: FB
Outline: as §1

[5] = test system: HEPG2
Outline: as §1

[6] = test system: OVCAR4
Outline: as §1

| Structure (SMILES) | Euclidean distance [1] | Euclidean distance [2] | Euclidean distance [3] | Euclidean distance [4] | Euclidean distance [5] | Euclidean distance [6] |
| --- | --- | --- | --- | --- | --- | --- |
| CC(C(=O)O)c1cccc(Oc2ccccc2)c1 (centres undefined) [Fenoprofen calcium hydrate] | 1.27 | 0.707 | 0.898 | 0.869 | 0.486 | 1.2 |
| CCCN(CCC)CCc1cccc2c1CC(=O)N2 [Ropinirole HCl] | 1.32 | 1.01 | 0.736 | 1.3 | 0.483 | 1.2 |
| CC(O)c1cc(C(=O)N[C@@H](C)Cn2ccc(-c3ccc(C#N)c(Cl)c3)n2)n[nH]1 (some centres undefined) [Darolutamide (ODM-201)] | 0.846 | 0.505 | 1.04 | 1.05 | 0.543 | 0.668 |
| O=C(CCCCCCC(=O)Nc1ccccc1)NO [Vorinostat (SAHA. MK0683)] | 3.44 | 2.96 | 3.15 | 3.77 | 3.15 | 2.85 |
| CO[C@H]1/C=C/O[C@@]2(C)Oc3c(C)c(O)c4c(O)c(c5c(nc6cc(C)ccn65)c4c3C2=O)NC(=O)/C(C)=C\C=C\[C@H](C)[C@H](O)[C@@H](C)[C@@H](O)[C@@H](C)[C@H](OC(C)=O)[C@@H]1C [Rifaximin] | 1.35 | 0.671 | 0.886 | 1 | 1.9 | 1.06 |
| O=C(Nc1cccc(C(F)(F)F)c1)Nc1cc(S(=O)(=O)NC2CC2)ccc1-c1ccsc1 | 0.684 | 1.29 | 1.11 | 1.51 | 2.45 | 1.01 |
| N[C@@H](CCC(=O)O)C(=O)O [(S)-Glutamic acid] | 1.39 | 0.982 | 1.47 | 0.799 | 0.834 | 1.57 |
| Cc1cc(N2CCN([C@@H]3CN[C@H](C(=O)N4CCSC4)C3)CC2)n(-c2ccccc2)n1 [Teneligliptin hydrobromide] | 1.1 | 1.09 | 2.06 | 1.2 | 1.21 | 1.33 |
| NC(=O)Cc1cccc(C(=O)c2ccccc2)c1N [Nepafenac] | 1.03 | 1.31 | 2.96 | 1.25 | 1.14 | 0.874 |
| OCc1cc(C(O)CNCCCCCCOCCCCc2ccccc2)ccc1O (centres undefined) [Salmeterol] | 1.56 | 1.95 | 1.51 | 1.75 | 2.13 | 1.77 |
| CNC(=O)c1cc(Oc2ccc(NC(=O)Nc3ccc(Cl)c(C(F)(F)F)c3)c(F)c2)ccn1 [Regorafenib Monohydrate] | 2.14 | 2.35 | 1.71 | 1.8 | 1.82 | 1.76 |
| CC(C)Cn1cnc2c(N)nc3ccccc3c21 [Imiquimod] | 0.967 | 1.15 | 0.652 | 0.784 | 0.448 | 0.537 |
| COc1cc(NS(=O)(=O)c2ccc(N)cc2)nc(OC)n1 [SulfadiMethoxine sodium] | 1.05 | 0.781 | 0.776 | 1.03 | 0.428 | 0.631 |
| O=c1ccc2cc3ccoc3cc2o1 [Psoralen] | 1.35 | 0.643 | 0.873 | 1.16 | 1.17 | 1.04 |
| COc1ccccc1S(=O)(=O)Nc1ccc2c(c1)CN(C)C(=O)N2 | 1.98 | 1.83 | 1.91 | 2.84 | 2.74 | 1.87 |
| CCOC(=O)C1=C[C@@H](OC(CC)CC)[C@H](NC(C)=O)[C@@H](N)C1 [Oseltamivir Phosphate] | 1.49 | 1.2 | 1.23 | 0.91 | 0.386 | 1.62 |
| Cc1[nH]cnc1CN1CCc2c(c3ccccc3n2C)C1=O [Alosetron Hydrochloride] | 1.67 | 0.744 | 0.859 | 0.731 | 0.664 | 1.33 |
| CC(C)CN(C[C@@H](O)[C@H](Cc1ccccc1)NC(=O)O[C@H]1CCOC1)S(=O)(=O)c1ccc(N)cc1 [Amprenavir] | 1.35 | 1.29 | 1.22 | 1.22 | 1.26 | 1.6 |
| C=C1CC[C@H]2C(=C)CC[C@H]3C(=C)C(=O)O[C@@H]3[C@@H]12 [Dehydrocostus Lactone] | 6.1 | 3.77 | 7.43 | 3.32 | 3.68 | 2.97 |
| Oc1ccc(C2CNCCc3c2cc(O)c(O)c3Cl)cc1 (centres undefined) [Fenoldopam mesylate] | 1.43 | 1.07 | 0.768 | 0.976 | 1.19 | 0.867 |
| CN(CCN1CCC(OC(=O)Nc2ccccc2-c2ccccc2)CC1)C(=O)c1ccc(CN2CCC(C(N)=O)CC2)cc1 [Revefenacin] | 1.01 | 1.27 | 1.01 | 1.33 | 1.25 | 1.44 |
| CN[C@H]1CC[C@@H](c2ccc(Cl)c(Cl)c2)c2ccccc21 [Sertraline HCl] | 2.46 | 2.13 | 1.74 | 2.83 | 4.1 | 2.02 |
| Cc1cc(CN2CCN(c3c(Br)cnc4nc(-c5ccc(N6CCN(C)CC6)cc5)[nH]c34)CC2)no1 | 1.51 | 1.27 | 1.12 | 0.806 | 1.67 | 1.25 |
| C[C@]12CC[C@@H]3c4ccc(O)cc4CC[C@H]3[C@@H]1CC[C@@H]2OC(=O)CCC1CCCC1 [Estradiol Cypionate] | 1.29 | 1.56 | 1.4 | 1.23 | 0.84 | 1.34 |
| CN(C)CCN(Cc1ccc(Cl)cc1)c1ccccn1 [Chloropyramine hydrochloride] | 0.88 | 1.23 | 1.39 | 1.03 | 0.594 | 1.1 |
| O=C(O)Cc1ccccc1Nc1c(Cl)cccc1Cl [Diclofenac Sodium] | 1.2 | 0.988 | 0.729 | 1.14 | 0.995 | 0.677 |
| Fc1ccc([C@@H]2CCNC[C@H]2COc2ccc3c(c2)OCO3)cc1 [Paroxetine mesylate] | 1.64 | 1.28 | 1.89 | 1.62 | 2.59 | 1.52 |
| C#C[C@]1(O)CC[C@H]2[C@@H]3CCC4=CC(=O)CC[C@@H]4[C@H]3CC[C@@]21C [Norethindrone] | 1 | 0.864 | 0.791 | 1.2 | 0.575 | 1.29 |
| CC1(C)O[C@@H]2C[C@H]3[C@@H]4CCC5=CC(=O)C=C[C@]5(C)[C@H]4[C@@H](O)C[C@]3(C)[C@]2(C(=O)CO)O1 [Desonide] | 1.09 | 1.9 | 2.27 | 1.55 | 0.639 | 1.61 |

— the supplement of paper PMC10127200
